Screening results (PubChem BioAssay)
p53 reactivation – restores transcriptional activity of mutant p53; H1299 p53-A138V BP100-luciferase reporter, luminescence, 24 h; Potency, µM (titrated, usually from 92.2 µM), without a hit: at the highest dose activity change, positive = activation, usual class: activators; 320,000 compounds, 0.063% hits; AID 504706; active means well fitted activation curve with a large enough effect; inconclusive means small, poorly fitted or top-dose-only effect; inactive means no such curve, though single readings can be large or run the other way; further: potency means the concentration at half of the fitted maximal effect; % of control where 0% means no effect; nearly all actives have a fitted effect of over 45% in size
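H1299 (p53-null), stable ts p53-A138V + BP100-Luc; 1000 cells/well, Opti-MEM/10% FBS; cpd 4 pt, 1:5; 24 h, 37 deg C, 5% CO2; detection reagent 10 min RT; luminescence.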
Menin-MLL TR inh – menin-MLL binding inhibition, Texas Red mutant peptide; Menin + Texas Red MLL mutant peptide, fluorescence polarization; Potency, µM (doses to about 61.6 µM), inactives show at the top dose FP activity change, negative = inhibition, most hits filed as inhibitors; 270,000 compounds, 0.23% hits; active means well fitted inhibition curve with a large enough effect in the polarisation, with a control signal flat, not every such curve was filed as active; inconclusive means small, poorly fitted or top-dose-only effect, or effect the other way, or a change in a side signal; inactive means no such curve, though single readings can be large or run the other way; the % refers to the polarisation; further: potency means the concentration at half of the fitted maximal effect; % of control where 0% means no effect
ClpP mod – qHTS Assay for Activators of ClpP | ATP-dependent Clp protease proteolytic subunit (Bacillus subtilis (strain 168)), P80244 | purified B. subtilis ClpP, FRET peptide cleavage, 20 min | Potency, µM (top dose mostly 57.5 µM), for the others: at the highest dose activity change, negative = active | 340,000 compounds, 1.9% hits; active means well fitted falling curve with a large enough effect; inconclusive means small, poorly fitted or top-dose-only effect; inactive means no such curve, though single readings can be large or run the other way; further: potency means the concentration at half of the fitted maximal effect; the source files actives as falling curves though it sought activators and does not explain the sign; nearly all actives have a fitted effect of over 65% in size
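ClpP 10 microg/mL final, pH 8 Tris/KCl buffer with BSA, glycerol, Tween-20; compound pinned in; FRET-FV substrate; RT 20 min; Ex320/Em430; ΔFRET vs ADEP 5.8 microM, DMSO, no enzyme.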
Menin-MLL FL inh – menin-MLL binding inhibition, fluorescein peptide. Fluorescence polarization, fluorescein-MLL peptide displacement from menin. 290,000 tested, under 10 active. AID 1766. FP activity change, % at 61.4 µM; active means well fitted curve in the direction sought with a large enough effect in the polarisation, not every such curve was filed as active; inconclusive means small, poorly fitted or top-dose-only effect, or effect the other way, or a change in a side signal; inactive means no such curve, though single readings can be large or run the other way; the % refers to the polarisation; further: % of control where 0% means no effect
CXXC DNA block – inhibitors of human MLL CXXC domain-DNA interaction; MLL-CXXC / FITC-HOXA9 DNA fluorescence polarization; Potency, µM (highest dose often 115 µM), inactives show at the top dose activity change, negative = inhibition, hits mostly inhibitors; 290,000 compounds, 0.037% hits; active means well fitted inhibition curve with a large enough effect in the polarisation, with a control signal flat, not every such curve was filed as active; inconclusive means small, poorly fitted or top-dose-only effect, or effect the other way, or a change in a side signal; inactive means no such curve, though single readings can be large or run the other way; the % refers to the polarisation; further: potency means the concentration at half of the fitted maximal effect
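Steps: dispense CXXC domain solution (7 uM) → pin compounds or unlabeled HOX-A9 DNA control → 5 min ambient → add FLSN-HOX-A9 solution (50 nM) → spin → 30 min ambient → fluorescence polarization. Tris pH 7.5/NaCl/DTT/BSA buffer.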
* marks the source's active call; other numbers are inactive results; [ ] = remark or other dose. The sample as a whole holds a higher share of hits than the screen did.

Results for CNC(=O)/C(C#N)=C/c1c(N2CC(C)OC(C)C2)nc2ccccn2c1=O (stereo not given) ?
p53 reactivation: -8%; Menin-MLL TR inh: -11%; ClpP mod: 28µM*; Menin-MLL FL inh: -3; CXXC DNA block: -4%

Results for N#Cc1nc(-c2cccc3ccccc23)oc1N1CCCCC1 ?
p53 reactivation: inconclusive; Menin-MLL TR inh: 6%; ClpP mod: inconclusive; Menin-MLL FL inh: -7; CXXC DNA block: 0%

Results for CN(C)c1ccc(/C=C/c2ccnc3c(O)ccc(O)c23)cc1 ?
ClpP mod: -4%

What do the screens show for `O=C1CN(C(=O)COC(=O)c2ccccc2NCc2ccco2)c2ccccc2N1`?
p53 reactivation: -4%; ClpP mod: 25µM*; Menin-MLL FL inh: -1; CXXC DNA block: 11%

What do the screens show for `COC(=O)C1=CN(Cc2ccc(OC)cc2)C=C(C(=O)OC)C1c1cccs1`?
p53 reactivation: -6%; Menin-MLL TR inh: -2%; Menin-MLL FL inh: 9; CXXC DNA block: -14%

How did CCOC(=O)Cn1c(=NC(=O)c2nc3ccccc3s2)sc2cc(S(N)(=O)=O)ccc21 do in these assays?
p53 reactivation: 1%; Menin-MLL TR inh: inconclusive; ClpP mod: 32µM*; Menin-MLL FL inh: 5; CXXC DNA block: 1%

What do the screens show for `COc1ccc(C2C(C#N)=C(N)Oc3cc(C)n(Cc4ccncc4)c(=O)c32)cc1` (stereo not given)?
p53 reactivation: -3%; Menin-MLL TR inh: 21%; ClpP mod: -5%; Menin-MLL FL inh: 12; CXXC DNA block: -9%

What do the screens show for `Cc1ccc(CN2CCOCCS2(=O)=O)cc1`?
ClpP mod: -2%

What do the screens show for `CN1CCN(c2ncc3nc(CCc4ccccc4)c(=O)n(C4CC4)c3n2)CC1`?
Menin-MLL TR inh: -3%; Menin-MLL FL inh: inconclusive

Results for CCc1nnc(NC(=O)CSc2nc(-c3ccccc3)cc(-c3ccc(OC)cc3)c2C#N)s1 ?
p53 reactivation: -5%; Menin-MLL TR inh: -6%; ClpP mod: -3%; Menin-MLL FL inh: 7; CXXC DNA block: inconclusive

How did CCCCn1c(NC(C)=O)c(C#N)c2nc3ccccc3nc21 do in these assays?
p53 reactivation: -6%; Menin-MLL TR inh: inconclusive; ClpP mod: 28µM*; Menin-MLL FL inh: inconclusive; CXXC DNA block: -3%

What do the screens show for `COc1ccc(NC(=O)c2cc(F)cc(F)c2)cc1Cl`?
p53 reactivation: 30%; ClpP mod: -1%; Menin-MLL FL inh: 3; CXXC DNA block: 8%

What do the screens show for `CCOC(=O)c1[nH]c2ccc(C)cc2c1NC(=O)CN1CCCCC1`?
p53 reactivation: -17%; Menin-MLL TR inh: 0%; ClpP mod: 32µM*; Menin-MLL FL inh: 0; CXXC DNA block: -2%

Results for CC(C)CN(C(=O)COC(=O)C1=COCCO1)c1c(N)n(Cc2ccccc2)c(=O)[nH]c1=O ?
p53 reactivation: 7%; ClpP mod: -2%

What do the screens show for `CC(C)(C)N1C(=O)[C@H]2[C@H]3[C@H](O)[C@H](O)C/C(=N/NC(=O)OCc4ccccc4)[C@@H]3CC[C@@H]2C1=O`?
Menin-MLL TR inh: 6%[11.7 µM]; Menin-MLL FL inh: 4[11.7 µM]

What do the screens show for `CCOc1ccc2ccccc2c1C1NC(=S)N(C)C(C)=C1C(=O)OC` (stereo not given)?
p53 reactivation: 3%; Menin-MLL TR inh: -5%; ClpP mod: 8.9µM*; Menin-MLL FL inh: 2; CXXC DNA block: 1%

How did Cc1ccc(S(=O)(=O)c2c(N)n(CCC(C)C)c3nc4ccccc4nc23)cc1 do in these assays?
p53 reactivation: -2%; Menin-MLL TR inh: -11%; ClpP mod: 25µM*; Menin-MLL FL inh: 5; CXXC DNA block: 4%

Results for CC(=O)c1c(-c2ccccc2)[nH]c2ccccc12 ?
p53 reactivation: 4%; Menin-MLL TR inh: -30%; ClpP mod: -1%; Menin-MLL FL inh: 4; CXXC DNA block: 4%

What do the screens show for `CC(=O)N1CCN(C(=O)c2ccc(NS(=O)(=O)c3ccc4c(c3)OCCO4)cc2)CC1`?
p53 reactivation: 2%; ClpP mod: -2%

What do the screens show for `CN1CCCc2cc(/C=C/c3ccnc4ccccc34)ccc21`?
ClpP mod: 0%

What do the screens show for `COc1ccc(-c2cc(C(F)(F)F)nc(SCC(=O)Nc3cc(C)on3)n2)cc1OC`?
p53 reactivation: -12%; Menin-MLL TR inh: 11%; ClpP mod: 13µM*; Menin-MLL FL inh: 0; CXXC DNA block: 2%
